{
  "source": "paper PMC4552634",
  "about": "“A New Set of Chemical Starting Points with Plasmodium falciparum Transmission-Blocking Potential for Antimalarial Drug Discovery” (PLoS ONE, 2015)",
  "note": "Hit rate of the full screen: of about 13,000 compounds, about 3,200 (25%) showed an effect of 50% or more. Some of the results follow.",
  "data": [
    {"tested_on": "P. falciparum stage V gametocytes", "set-up": "BacTiter-Glo ATP luminescence viability of purified stage V gametocytes in 384-well plates, per cent inhibition versus DMSO", "settings": "48 h, 5 µM; inhibitor", "units": {"% Inhibition": "%"}, "values": [
      {"smiles": "NC(N)=NN=Cc1c[nH]c2ccc(-c3ccccc3)cc12", "note": "[TCMDC-138961]", "% Inhibition": -59.33},
      {"smiles": "Cc1cccc(CN2CCCN(Cc3ccc(C(=O)Nc4ccc(C(C)(C)C)cc4)cc3)CC2)c1", "note": "[TCMDC-136434]", "% Inhibition": -28},
      {"smiles": "CN1CCC(Oc2ccc(CN3CC[C@H](NC(=O)c4ccc(Cl)c(F)c4)C3)c3ccccc23)C1", "note": "(stereo partly drawn) [TCMDC-135274]", "% Inhibition": 60.57},
      {"smiles": "Cc1ccc2nc3c(cc(C(=O)NCCc4ccccc4)c(=N)n3CCCOC(C)C)c(=O)n2c1", "note": "[TCMDC-125408]", "% Inhibition": -18.91},
      {"smiles": "CC(C)Oc1cccc(-c2ccc(C(=O)NCC3CCCN(Cc4cccc(C(F)(F)F)c4)C3)s2)c1", "note": "(centres unmarked) [TCMDC-134362]", "% Inhibition": 86.43},
      {"smiles": "Cc1ccc(CN2CCN(CC(O)COc3ccc4c(c3)CCC4)CC2)cc1", "note": "(centres unmarked) [TCMDC-141429]", "% Inhibition": -18.62},
      {"smiles": "COc1cc(NC(=O)c2sc(-c3ccc(Cl)cc3)cc2NC(=O)c2cccnc2)ccc1OCCN1CCCC1", "note": "[TCMDC-135397]", "% Inhibition": 125.5},
      {"smiles": "CC(=O)N1CCC(C(=O)Nc2ccc(-c3cccc(-c4nc5ccc(C(F)(F)F)cc5[nH]4)c3)cc2)CC1", "note": "[TCMDC-132166]", "% Inhibition": -13.72},
      {"smiles": "O=C(/C=C/c1ccc(Cl)c(Cl)c1)N1CCC(CN2CCC(c3c[nH]c4cc(C(F)(F)F)ccc34)CC2)CC1", "note": "[TCMDC-139860]", "% Inhibition": 22.64},
      {"smiles": "COc1ccc(C2CC(=O)C3=C(C2)NC(C)=C(C(=O)OC2CCCC2)C3c2ccc(O)cc2)cc1OC", "note": "(centres unmarked) [TCMDC-125626]", "% Inhibition": 11.61},
      {"smiles": "CN1CCN(c2cc(NC(=O)c3ccc(-c4ccc(Cl)cc4)cc3)ccc2Cl)CC1", "note": "[TCMDC-138671]", "% Inhibition": -15.54},
      {"smiles": "Cc1cc(C(=O)Nc2ccc3c(c2)CCN3C2CCN(Cc3cc(F)cc(F)c3F)C2)no1", "note": "(stereo not drawn) [TCMDC-135083]", "% Inhibition": 0.2789},
      {"smiles": "CCOC(=O)c1[nH]c(-c2cc(Cl)nc(Cl)c2)nc1NC(=S)NCc1ccc(NS(C)(=O)=O)cc1", "note": "[TCMDC-138899]", "% Inhibition": -31.28},
      {"smiles": "OC1CCCN(Cc2ccc(-c3ccc(-c4nc5ccc(F)cc5[nH]4)s3)cc2)C1", "note": "(centres unmarked) [TCMDC-133821]", "% Inhibition": -16.69},
      {"smiles": "Cc1cc(C(=O)Nc2ccc(C)c(-c3nc(N(C(=O)c4ccc(F)c(C)c4)C4CCNCC4)nc4c3ccc(=O)n4-c3c(F)cccc3F)c2)ccc1F", "note": "[TCMDC-135913]", "% Inhibition": 55.46},
      {"smiles": "O=C1CC(C(=O)Nc2cccc(-c3cccc(-c4nc5ccccc5[nH]4)c3)c2)c2ccccc2N1", "note": "(stereo not drawn) [TCMDC-137096]", "% Inhibition": 26.75},
      {"smiles": "CC(=O)Nc1ccc(CN2CCC(N(C)c3ccc(NC(=O)c4cccc(C)c4)cc3)CC2)cc1", "note": "[TCMDC-134985]", "% Inhibition": -13.81}
    ]}
  ]
}
